The results in this text go back to PMC7862700, “An all-to-all approach to the identification of sequence-specific readers for epigenetic DNA modifications on cytosine”.

Common to all, as to assay: DAPPL (digital affinity profiling via proximity ligation, sequencing); 10 mM Tris-HCl pH 7.5, 50 mM NaCl, 1 mM DTT, 4% glycerol, room temperature, 30 min; GST-TFs on glutathione beads, 16-mer random dsDNA library, 0.1% formaldehyde crosslink after washing; high values mean tight binding
Common to all, as to conditions: protein: recombinant; tags: N-terminal GST; dsDNA, one strand shown

In assay [1] the target is T1, ELK1 (Homo sapiens, UniProt P19419 1-428).
T1 sequence: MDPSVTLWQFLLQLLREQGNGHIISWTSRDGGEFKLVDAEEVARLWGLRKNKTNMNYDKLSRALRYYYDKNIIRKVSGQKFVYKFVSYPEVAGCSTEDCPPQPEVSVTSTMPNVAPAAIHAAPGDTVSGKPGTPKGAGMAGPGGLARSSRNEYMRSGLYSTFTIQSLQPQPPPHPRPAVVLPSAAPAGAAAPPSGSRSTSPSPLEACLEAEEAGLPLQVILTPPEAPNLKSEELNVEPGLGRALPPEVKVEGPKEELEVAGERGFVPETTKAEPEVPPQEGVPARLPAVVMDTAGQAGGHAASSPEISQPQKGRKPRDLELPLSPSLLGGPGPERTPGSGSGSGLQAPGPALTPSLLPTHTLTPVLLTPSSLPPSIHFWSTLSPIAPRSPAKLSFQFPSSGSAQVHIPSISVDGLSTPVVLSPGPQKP
An outline of the steps:
(§1)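 GST fusions of human transcription factors were expressed in yeast and captured with glutathione beads. Once given DNA barcodes and pooled alongside a tag-only sample, they were incubated for 30 min at room temperature with 200 nmole of a random double-stranded 16-mer DNA library in Tris/NaCl/DTT/glycerol buffer, then washed, crosslinked (0.1% formaldehyde), proximity-ligated, PCR-amplified and sequenced on an Illumina NextSeq500. The binding signal of each hexamer is its read frequency for a factor divided by its frequency for the tag-only sample.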

Assay [2] has as its target T2, GABPA (Homo sapiens, UniProt Q06546 1-454).
T2 sequence: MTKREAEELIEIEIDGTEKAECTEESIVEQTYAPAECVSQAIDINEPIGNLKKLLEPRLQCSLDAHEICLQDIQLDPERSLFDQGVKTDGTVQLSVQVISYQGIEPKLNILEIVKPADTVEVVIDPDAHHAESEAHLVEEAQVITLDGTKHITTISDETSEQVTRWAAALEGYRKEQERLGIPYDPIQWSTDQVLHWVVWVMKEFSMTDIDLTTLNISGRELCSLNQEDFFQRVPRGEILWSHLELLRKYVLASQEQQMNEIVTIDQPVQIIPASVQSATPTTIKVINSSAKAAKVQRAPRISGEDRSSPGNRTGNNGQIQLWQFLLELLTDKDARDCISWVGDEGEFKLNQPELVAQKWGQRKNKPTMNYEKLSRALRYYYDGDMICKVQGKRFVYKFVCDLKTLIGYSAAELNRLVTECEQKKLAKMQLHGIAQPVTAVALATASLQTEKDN
An outline of the steps:
as §1

Assay [3] addresses T3, ERG (Homo sapiens, UniProt P11308 1-479).
T3 sequence: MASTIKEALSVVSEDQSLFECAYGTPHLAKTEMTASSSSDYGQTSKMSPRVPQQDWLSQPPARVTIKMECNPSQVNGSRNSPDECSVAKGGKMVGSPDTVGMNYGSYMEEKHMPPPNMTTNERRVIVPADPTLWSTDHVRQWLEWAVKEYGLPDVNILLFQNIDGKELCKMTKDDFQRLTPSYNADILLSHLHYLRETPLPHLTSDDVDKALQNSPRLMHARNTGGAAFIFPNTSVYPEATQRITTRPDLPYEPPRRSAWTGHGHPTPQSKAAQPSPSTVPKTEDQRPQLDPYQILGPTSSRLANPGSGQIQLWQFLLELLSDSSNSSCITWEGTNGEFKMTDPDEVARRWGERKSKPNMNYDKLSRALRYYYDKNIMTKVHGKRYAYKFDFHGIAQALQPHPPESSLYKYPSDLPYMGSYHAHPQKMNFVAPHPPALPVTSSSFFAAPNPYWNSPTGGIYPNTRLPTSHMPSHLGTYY
An outline of the steps: as §1

The target of assay [4] is ELF1 (Homo sapiens, UniProt P32519 1-619). An outline of the steps: as §1
The target of assay [5] is T4, EHF (Homo sapiens, UniProt Q9NZC4 1-300).
T4 sequence: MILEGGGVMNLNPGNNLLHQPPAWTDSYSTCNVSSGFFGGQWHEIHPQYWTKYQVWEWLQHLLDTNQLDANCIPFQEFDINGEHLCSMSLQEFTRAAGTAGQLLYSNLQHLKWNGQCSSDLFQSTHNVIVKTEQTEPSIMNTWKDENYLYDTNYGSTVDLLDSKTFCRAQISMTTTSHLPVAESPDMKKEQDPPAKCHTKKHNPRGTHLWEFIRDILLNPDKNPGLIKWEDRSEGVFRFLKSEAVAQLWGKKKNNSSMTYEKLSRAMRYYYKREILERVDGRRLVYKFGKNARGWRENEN
An outline of the steps: as §1

For assay [6], the target named is SPI1 (Homo sapiens, UniProt P17947 1-270). The gist of the method: as §1
The target of assay [7] is SPIB (Homo sapiens, UniProt Q01892 1-262). The gist of the method:
as §1

The target in assay [8] is T5, FEV (Homo sapiens, UniProt Q99581 1-238).
T5 sequence: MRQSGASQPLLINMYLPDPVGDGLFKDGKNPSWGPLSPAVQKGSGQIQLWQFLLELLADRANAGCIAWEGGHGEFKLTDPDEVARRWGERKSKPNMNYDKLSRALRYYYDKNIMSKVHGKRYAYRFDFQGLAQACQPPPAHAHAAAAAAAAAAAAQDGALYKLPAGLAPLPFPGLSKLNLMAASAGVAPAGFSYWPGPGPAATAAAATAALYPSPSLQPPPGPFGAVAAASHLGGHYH
The gist of the method:
as §1

Assay [9] addresses ETV5 (Homo sapiens, UniProt P41161 1-510). The gist of the method: as §1
The target in assay [10] is ELF4 (Homo sapiens, UniProt Q99607 1-663). The gist of the method: as §1
ELF4, sequence (Q99607 whole entry): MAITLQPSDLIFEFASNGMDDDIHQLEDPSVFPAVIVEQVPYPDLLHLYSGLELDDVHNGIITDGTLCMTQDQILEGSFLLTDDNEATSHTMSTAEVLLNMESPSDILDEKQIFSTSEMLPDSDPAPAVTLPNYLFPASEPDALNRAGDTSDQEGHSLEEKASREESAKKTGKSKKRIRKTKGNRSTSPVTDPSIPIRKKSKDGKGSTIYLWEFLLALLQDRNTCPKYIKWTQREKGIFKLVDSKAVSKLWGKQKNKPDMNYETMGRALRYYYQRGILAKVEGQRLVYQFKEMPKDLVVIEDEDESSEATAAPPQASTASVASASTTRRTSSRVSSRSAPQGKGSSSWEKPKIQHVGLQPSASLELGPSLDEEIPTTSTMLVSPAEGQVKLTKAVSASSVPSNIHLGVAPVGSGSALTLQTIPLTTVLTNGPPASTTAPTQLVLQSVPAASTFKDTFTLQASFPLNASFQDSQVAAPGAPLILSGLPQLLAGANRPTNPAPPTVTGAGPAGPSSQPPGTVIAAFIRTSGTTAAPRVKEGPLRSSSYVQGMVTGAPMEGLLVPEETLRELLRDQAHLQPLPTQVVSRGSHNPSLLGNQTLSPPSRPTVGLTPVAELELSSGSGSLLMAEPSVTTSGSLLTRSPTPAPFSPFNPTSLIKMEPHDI

SPIB, sequence (Q01892 whole entry): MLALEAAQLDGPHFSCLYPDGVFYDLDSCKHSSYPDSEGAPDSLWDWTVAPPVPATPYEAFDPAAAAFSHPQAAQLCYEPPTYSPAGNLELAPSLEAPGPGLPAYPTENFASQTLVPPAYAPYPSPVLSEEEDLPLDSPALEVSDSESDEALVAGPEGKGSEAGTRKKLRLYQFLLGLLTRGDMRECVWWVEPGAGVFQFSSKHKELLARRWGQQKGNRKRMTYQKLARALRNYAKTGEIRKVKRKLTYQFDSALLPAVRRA
ETV5, sequence (P41161 whole entry): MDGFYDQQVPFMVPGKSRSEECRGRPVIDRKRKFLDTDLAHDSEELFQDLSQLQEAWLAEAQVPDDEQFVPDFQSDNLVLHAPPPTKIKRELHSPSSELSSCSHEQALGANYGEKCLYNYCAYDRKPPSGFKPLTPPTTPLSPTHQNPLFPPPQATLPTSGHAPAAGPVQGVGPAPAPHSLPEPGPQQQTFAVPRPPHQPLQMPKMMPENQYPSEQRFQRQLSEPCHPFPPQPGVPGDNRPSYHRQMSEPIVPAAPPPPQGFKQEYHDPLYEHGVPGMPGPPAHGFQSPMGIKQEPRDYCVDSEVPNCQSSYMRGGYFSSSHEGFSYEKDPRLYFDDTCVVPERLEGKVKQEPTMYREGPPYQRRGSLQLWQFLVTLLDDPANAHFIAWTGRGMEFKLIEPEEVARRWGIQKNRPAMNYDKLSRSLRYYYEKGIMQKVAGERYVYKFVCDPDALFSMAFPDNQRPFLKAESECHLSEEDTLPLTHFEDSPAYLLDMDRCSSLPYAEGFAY
ELF1, sequence (P32519 whole entry): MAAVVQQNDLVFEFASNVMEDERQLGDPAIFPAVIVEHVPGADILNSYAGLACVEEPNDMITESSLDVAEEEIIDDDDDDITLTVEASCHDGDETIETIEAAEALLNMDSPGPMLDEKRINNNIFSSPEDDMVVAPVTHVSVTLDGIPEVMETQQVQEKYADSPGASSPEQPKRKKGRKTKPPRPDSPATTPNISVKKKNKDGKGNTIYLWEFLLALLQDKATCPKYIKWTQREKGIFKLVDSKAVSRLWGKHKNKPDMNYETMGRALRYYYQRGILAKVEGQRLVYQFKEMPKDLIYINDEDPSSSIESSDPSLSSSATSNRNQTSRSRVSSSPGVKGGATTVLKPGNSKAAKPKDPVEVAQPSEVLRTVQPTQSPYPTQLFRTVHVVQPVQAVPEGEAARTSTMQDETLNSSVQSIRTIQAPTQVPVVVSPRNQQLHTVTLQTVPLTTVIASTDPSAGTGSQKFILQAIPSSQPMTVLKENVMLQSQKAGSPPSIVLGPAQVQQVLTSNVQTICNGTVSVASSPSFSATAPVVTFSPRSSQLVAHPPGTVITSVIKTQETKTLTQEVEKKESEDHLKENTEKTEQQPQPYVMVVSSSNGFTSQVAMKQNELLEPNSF

With ACCATT, the binding signal is 1.11 fold enrichment (6-mer frequency, TF over GST control) in [1]; 1.1 fold enrichment (6-mer frequency, TF over GST control) in assay [2]; 1.12 fold enrichment (6-mer frequency, TF over GST control) in assay [3]; 1.1 fold enrichment (6-mer frequency, TF over GST control) in [4]; 1.11 fold enrichment (6-mer frequency, TF over GST control) in [5]; 1.16 fold enrichment (6-mer frequency, TF over GST control) in assay [6]. Besides, the binding signal in [7] was 1.11 fold enrichment (6-mer frequency, TF over GST control); in [8], 1.15 fold enrichment (6-mer frequency, TF over GST control); in assay [9] it was 1.08 fold enrichment (6-mer frequency, TF over GST control); in [10], 1.19 fold enrichment (6-mer frequency, TF over GST control).
